The values that follow come from the supplement of paper PMC12669032.

Molecules are shown by their SMILES. Values without a mark were called inactive.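 The calls were made as follows: active = AUC reduced over 20% with Padj below 0.05 in at least 2 of 3 replicates; inactive = otherwise.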

Common to all, as to assay: growth AUC relative to DMSO control (median of replicates) (fraction); higher = more growth (less inhibition), active = hit call of the paper
What all share (conditions): 20 µM; 24 h

One experiment has as its system Coprococcus comes. In a few lines: (§1)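 Gut bacterial monocultures were grown anaerobically at 37 °C in mGAM from a starting OD600 of 0.05 with 20 µM compound (1% DMSO), in round-bottom 96-well plates under pierced gas-permeable seals, and OD600 was read hourly for 24 h. With the minimum OD set to 0, area under the growth curve was normalised to the plate median of solvent-only wells, or to row and column medians on the industrial chemical plate. Each value is the median of three biological replicates grown on separate days.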

The next experiment deals with Escherichia coli ED1a. In a few lines:
as §1

A further experiment concerns Escherichia coli IAI1. In a few lines:
as §1

In the next experiment the test system is Eubacterium rectale. The method in brief:
as §1

In experiment [1] the test system is Fusobacterium nucleatum subsp. animalis. The method in brief:
as §1

The test system of a further experiment is Lactobacillus gasseri. In a few lines:
as §1

Another experiment relates to Lactobacillus paracasei. In a few lines:
as §1

Another experiment deals with Odoribacter splanchnicus. In a few lines: as §1
Experiment [2] concerns Parabacteroides distasonis. In a few lines: as §1
In a further experiment the test system is Parabacteroides merdae. In a few lines:
as §1

Regarding `CN(C)C(=O)Nc1cccc(C(F)(F)F)c1`, the “growth AUC” value with Coprococcus comes is 0.965; with Escherichia coli ED1a it was 1.01; in the experiment on Escherichia coli IAI1, 0.986; with Eubacterium rectale, 1.01; in [1] it was 1.05; with Lactobacillus gasseri it was 1.05. Besides, the “growth AUC” value is 0.985 with Lactobacillus paracasei, 1.07 in the experiment with Odoribacter splanchnicus, 0.961 in experiment [2] and 1 in the experiment on Parabacteroides merdae.
For the compound `CCOP(=S)(OCC)Oc1ccc2c(C)c(Cl)c(=O)oc2c1`, the “growth AUC” value in the experiment with Coprococcus comes is 1; in the experiment with Escherichia coli ED1a it was 1.02; with Escherichia coli IAI1, 1.01; with Eubacterium rectale, 1.11; in experiment [1] it was 1.01; in the experiment with Lactobacillus gasseri, 0.991. Also, the “growth AUC” value in the experiment on Lactobacillus paracasei was 0.998; in the experiment on Odoribacter splanchnicus, 1.01; in experiment [2], 0.748 (active); in the experiment on Parabacteroides merdae, 0.897.
For the compound `COP(=S)(OC)Oc1ccc([N+](=O)[O-])cc1`, the “growth AUC” value in the experiment with Coprococcus comes is 0.992; in the experiment with Escherichia coli ED1a, 0.999; in the experiment with Escherichia coli IAI1 it was 1; with Eubacterium rectale it was 1.13; in experiment [1], 1.13; in the experiment with Lactobacillus gasseri, 0.915. Also, the “growth AUC” value is 0.989 in the experiment on Lactobacillus paracasei, 0.771 with Odoribacter splanchnicus, 0.93 in [2] and 0.964 in the experiment on Parabacteroides merdae.
As to `CCCSP(=O)(OCC)Oc1ccc(Br)cc1Cl` (stereo not given), the “growth AUC” value in the experiment with Coprococcus comes is 1.01; with Escherichia coli ED1a it was 1.01; with Escherichia coli IAI1, 1.04; with Eubacterium rectale it was 0.993; in [1], 1.11; in the experiment with Lactobacillus gasseri, 0.976. For the same compound, the “growth AUC” value was 1.1 in the experiment on Lactobacillus paracasei, 1.04 with Odoribacter splanchnicus, 0.871 in experiment [2] and 0.994 in the experiment on Parabacteroides merdae.
On to `COP(=O)(OC)OC1=C(Cl)C2C=CCC12` (stereo not given), for which the “growth AUC” value in the experiment on Coprococcus comes is 0.999; in the experiment with Escherichia coli ED1a, 0.968; with Escherichia coli IAI1, 1.03; with Eubacterium rectale it was 1.01; in experiment [1] it was 1.04; in the experiment on Lactobacillus gasseri it was 0.957. The “growth AUC” value in the experiment on Lactobacillus paracasei is 1.02; in the experiment with Odoribacter splanchnicus, 0.892; in experiment [2], 0.975; in the experiment with Parabacteroides merdae, 1.03.
Take `O=[N+]([O-])c1ccc(Oc2ccc(C(F)(F)F)cc2[N+](=O)[O-])cc1`: the “growth AUC” value in the experiment on Coprococcus comes is 0.856; in the experiment on Escherichia coli ED1a, 0.964; with Escherichia coli IAI1, 0.959; in the experiment on Eubacterium rectale, 0.88; in [1] it was 0.969; in the experiment with Lactobacillus gasseri, 0.977. Also, the “growth AUC” value in the experiment on Lactobacillus paracasei is 0.766; with Odoribacter splanchnicus it was 0.982; in experiment [2], 0.957; in the experiment with Parabacteroides merdae, 0.953.
As to `CN(C(=O)COc1nc2ccccc2s1)c1ccccc1`, the “growth AUC” value with Coprococcus comes is 1.01; in the experiment with Escherichia coli ED1a, 1.02; with Escherichia coli IAI1, 0.952; in the experiment on Eubacterium rectale it was 1; in [1] it was 1.1; in the experiment with Lactobacillus gasseri, 1.13. The “growth AUC” value in the experiment with Lactobacillus paracasei was 1.02; in the experiment with Odoribacter splanchnicus, 0.934; in [2], 0.948; in the experiment on Parabacteroides merdae, 0.998.
Regarding `Oc1cc(Cl)c(Cl)cc1Cl`, the “growth AUC” value in the experiment on Coprococcus comes is 0.983; in the experiment with Escherichia coli ED1a, 0.978; with Escherichia coli IAI1 it was 0.938; in the experiment on Eubacterium rectale, 0.97; in experiment [1], 1; in the experiment with Lactobacillus gasseri, 0.843. The “growth AUC” value is 0.971 in the experiment with Lactobacillus paracasei, 1.12 with Odoribacter splanchnicus, 0.962 in experiment [2] and 0.927 with Parabacteroides merdae.
`Cc1c(N)cccc1N`: the “growth AUC” value in the experiment with Coprococcus comes is 1.01; with Escherichia coli ED1a, 0.995; in the experiment with Escherichia coli IAI1 it was 0.981; in the experiment with Eubacterium rectale, 1.01; in experiment [1], 1.04; in the experiment with Lactobacillus gasseri it was 1.01. Further, the “growth AUC” value with Lactobacillus paracasei is 0.991; with Odoribacter splanchnicus, 0.938; in [2], 0.995; with Parabacteroides merdae, 1.01.
As for `O=S(=O)(c1ccc(Cl)cc1)c1cc(Cl)c(Cl)cc1Cl`, the “growth AUC” value in the experiment on Coprococcus comes is 0.987; in the experiment on Escherichia coli ED1a it was 0.98; in the experiment on Escherichia coli IAI1, 0.99; with Eubacterium rectale it was 0.926; in experiment [1], 0.9; with Lactobacillus gasseri it was 0.99. Besides, the “growth AUC” value in the experiment with Lactobacillus paracasei is 0.731; in the experiment on Odoribacter splanchnicus it was 1.01; in experiment [2], 0.971; in the experiment on Parabacteroides merdae, 0.984.
Turning to `NC(=O)/N=C1/SCCN1Cc1ccc(Cl)nc1`, the “growth AUC” value in the experiment on Coprococcus comes is 0.965; in the experiment on Escherichia coli ED1a, 0.999; with Escherichia coli IAI1, 0.997; in the experiment on Eubacterium rectale, 1.02; in [1], 0.984; with Lactobacillus gasseri it was 0.995. The “growth AUC” value in the experiment on Lactobacillus paracasei is 0.975; in the experiment on Odoribacter splanchnicus, 1.03; in [2], 0.992; with Parabacteroides merdae, 0.984.
On to `CC(C)=CC1C(C(=O)OC(C#N)c2cccc(Oc3ccccc3)c2)C1(C)C` (mixture of isomers), for which the “growth AUC” value was 0.983 with Coprococcus comes; 1 in the experiment on Escherichia coli ED1a; 0.967 in the experiment on Escherichia coli IAI1; 0.965 with Eubacterium rectale; 0.921 in experiment [1]; 0.921 with Lactobacillus gasseri. Besides, the “growth AUC” value in the experiment on Lactobacillus paracasei is 1.23; in the experiment on Odoribacter splanchnicus it was 1.01; in experiment [2], 1; in the experiment on Parabacteroides merdae, 1.
With `COCCOC(=O)C(C#N)(C(=O)c1ccccc1C(F)(F)F)c1ccc(C(C)(C)C)cc1` (stereo not given), the “growth AUC” value is 0.971 in the experiment on Coprococcus comes; 0.953 with Escherichia coli ED1a; 0.966 in the experiment with Escherichia coli IAI1; 1.05 with Eubacterium rectale; 1.03 in [1]; 0.839 in the experiment on Lactobacillus gasseri. In addition, the “growth AUC” value was 0.908 in the experiment on Lactobacillus paracasei, 1 in the experiment on Odoribacter splanchnicus, 0.723 in experiment [2] and 0.946 in the experiment on Parabacteroides merdae.
For the compound `C[Si](Cn1cncn1)(c1ccc(F)cc1)c1ccc(F)cc1`, the “growth AUC” value was 0.412 (active) in the experiment on Coprococcus comes; 0.982 in the experiment with Escherichia coli ED1a; 0.946 in the experiment with Escherichia coli IAI1; 0.504 (active) in the experiment with Eubacterium rectale; 0.9 in [1]; 1.04 in the experiment with Lactobacillus gasseri. The “growth AUC” value with Lactobacillus paracasei is 0.925; with Odoribacter splanchnicus, 0.925; in [2] it was 0.915; in the experiment with Parabacteroides merdae, 0.964.
